CBX7 AlphaScr: blocks human CBX7 binding to H3K27me3 peptide | O95931 | AlphaScreen His6-CBX7 / biotin-H3K27me3 peptide binding; hits give low values | 66,000 compounds, 1.1% hits | AID 1224903 | normalised signal (fraction of DMSO) (concentration not given with the values); in the data active = normalised signal below about 0.5
Target sequence (O95931 whole entry, looked up): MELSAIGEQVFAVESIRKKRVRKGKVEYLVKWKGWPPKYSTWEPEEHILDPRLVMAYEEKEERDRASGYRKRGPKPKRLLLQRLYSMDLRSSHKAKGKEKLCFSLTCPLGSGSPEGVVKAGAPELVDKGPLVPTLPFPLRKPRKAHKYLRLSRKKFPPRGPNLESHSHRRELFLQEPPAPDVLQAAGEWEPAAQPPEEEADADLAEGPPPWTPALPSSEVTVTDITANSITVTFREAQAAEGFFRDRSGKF
* = called active by the depositor; ! = not confirmed by another sample. Only a selection was taken, and hits are over-represented in it overall.

SMILES	CBX7 AlphaScr
Cc1ccc2c(c1)N(CCC(=O)NCc1cccnc1)C(=O)CO2	0.99
CC1CCCCC1NC(=O)C(C)C1Sc2ccccc2NC1=O (stereo unspecified)	1
CCOc1ccc2nc(N3CCCC(C(=O)NCCCN4CCN(C)CC4)C3)sc2c1 (stereo unspecified)	0.44*
CC(C)CN(CC(C)C)S(=O)(=O)c1ccc(C(=O)Nc2nnc(-c3ccc(Cl)s3)o2)cc1	0.86
O=C(NC(c1ccccc1)c1ccccc1)C1CCCN1S(=O)(=O)c1cccc2cccnc12 (stereo unspecified)	0.93
Cc1ccc(-c2cc(C(=O)NCCCN3CCC(N4CCCCC4)CC3)c3ccccc3n2)cc1C	1
Cc1cc(N2CCC(C)CC2)nc2ccc(NC(=O)CCC(=O)N3CCCCCC3)cc12	0.83
Cc1cc2cc(CCNC(=O)c3ccccc3C(F)(F)F)c(=O)[nH]c2cc1C	1
c1ccc(Nc2nc(-c3cc4ccccc4o3)cs2)cc1	0.92
Cc1nc(-c2ccc([N+](=O)[O-])cc2)c(C(=O)Nc2ccccc2Cl)s1	0.9
COc1ccc(C(=O)c2cn(Cc3ccc(C)cc3)c3ccccc3c2=O)cc1	0.54
COc1ccc(NC(=O)c2cnn(-c3ccc(C)c(C)c3)c2C2CCNCC2)cc1	0.93
Cc1ccc(Nc2nc(-c3c(C)nc4ccccn34)cs2)cc1	0.9
COc1ccc(Nc2cc(C(=O)NCc3cccnc3)c3ccccc3n2)cc1	0.88
CCc1nnc(NC(=O)c2ccc(S(=O)(=O)N3CCCCC3)cc2)o1	0.1*
N#Cc1nc(COc2ccc(F)cc2)oc1N1CCCCCC1	0.5*
Brc1ccc(NCc2nc3ccccc3n2CCOc2ccccc2)cc1	1
O=C(NCc1ccccc1Cl)C1CCN(Cc2cnn(-c3ccccc3)c2-n2cccc2)CC1	0.94
CCN(CC)S(=O)(=O)c1ccc(C(=O)Nc2nc3ccc4nc(C)sc4c3s2)cc1	0.93
COCCN(CCOC)S(=O)(=O)c1ccc(C(=O)Nc2nnc(-c3ccccc3Cl)o2)cc1	0.27*
COc1cc(S(=O)(=O)NCCc2c(C)[nH]c3ccc(Br)cc23)c(C)cc1C	0.59
Cc1cc(N2CCC(C(=O)NC(C)c3ccccc3)CC2)n2nc(C)c(-c3ccc(Cl)cc3)c2n1 (stereo unspecified)	1
CCOC(=O)c1cnc2ccc(OCC)cc2c1Nc1ccc(OCC)cc1	1.1
CCn1cnc2cc(NCc3cccc(Br)c3)ccc21	0.45*
CC1CCN(C(=O)Cc2c(C(=O)O)[nH]c3ccccc23)CC1	1
SMILES	CBX7 AlphaScr
COc1ccc(S(=O)(=O)Nc2ccccc2Cl)c2cccnc12	1.1
CCCCN(CCCC)S(=O)(=O)c1ccc(C(=O)Nc2nc(-c3ccccn3)cs2)cc1	0.93
CC(=O)N1CCN(CC(O)COc2ccc(Br)cc2)CC1 (stereo unspecified)	0.46*
CCOC(=O)c1cnc2ccc(OC)cc2c1Nc1ccc(N(C)C)cc1	0.26*
Cc1nc(N2CCCCC2C)c2c(C)c(C(=O)N3CCN(c4ccccc4)CC3)sc2n1 (stereo unspecified)	0.92
COC(=O)c1nnn(-c2nonc2N)c1CSc1nc2ccccc2o1	1
CCOC(=O)c1ccc(NC(=O)COc2ccc(OC)cc2)cc1	1.3
Cc1nnc(NC(=O)c2ccc(S(=O)(=O)N3CCCC(C)C3)cc2)o1 (stereo unspecified)	0.75
COc1cccc(Nc2nc(-c3ccc(F)cc3)cs2)c1	0.47*
Cc1onc(-c2c(Cl)cccc2Cl)c1C(=O)N1CCC(Cc2ccccc2)CC1	0.68
CCc1ccc(CN(C(=O)c2ccccc2F)C2CCS(=O)(=O)C2)cc1 (stereo unspecified)	0.86
Cc1ccc(-n2ncc3c(=O)n(-c4ccc(N5CCC(C)CC5)cc4)c(C)nc32)cc1	1
COc1ccccc1Nc1nc(-c2c(C)nc3ccccn23)cs1	0.96
COc1cc(Nc2nc(-c3ccc(-c4ccccc4)cc3)cs2)c(OC)cc1Cl	0.54
COc1ccc(-c2csc(Nc3ccc4c(c3)OCO4)n2)cc1Br	0.33*!
CCN(CC)S(=O)(=O)c1ccc(C(=O)Nc2nnc(-c3ccccc3Cl)o2)cc1	1
Cc1onc(-c2ccccc2Cl)c1C(=O)N(C)c1ccccc1	1
COc1ccc(CNC(=O)CCn2c(=O)[nH]c3cc(OC)c(OC)cc3c2=O)cc1	1.1
Cc1ccc2nsnc2c1NC(=O)c1cc(Cl)ccc1Cl	1
Cc1cccnc1NC(c1ccccc1)c1ccc2cccnc2c1O (stereo unspecified)	0.032*
COc1ccc(C(=O)c2cn(Cc3ccc(Cl)cc3)c3cc(OC)c(OC)cc3c2=O)cc1	0.74
COc1ccc(C2C(C(=O)Nc3ccc(C)cn3)=C(C)NC3=C2C(=O)CC(C)(C)C3)c(OC)c1 (stereo unspecified)	1
NC(=O)CSc1nnc2c(n1)[nH]c1ccccc12	1
Cc1ccc(CNc2ccc3c(c2)nc(C)n3C)cc1	0.96
Cc1cc2c(cc(C(=O)NC(C)c3ccccc3)n2Cc2ccc(Cl)cc2)o1 (stereo unspecified)	0.99
SMILES	CBX7 AlphaScr
CCOc1ccc2nc(N3CCCC(C(=O)N4CCN(c5ccc(OC)cc5)CC4)C3)sc2c1 (stereo unspecified)	0.61
CCOc1ccc(NC(=O)C2CCCN2S(=O)(=O)c2ccc3c(c2)CCC(=O)N3)cc1 (stereo unspecified)	1
CCOC(=O)c1cnc2cc(C(F)(F)F)ccc2c1NCc1ccccc1OC	1.6
Cc1cc(Cl)ccc1NC(=O)CC1Sc2ccccc2NC1=O (stereo unspecified)	1
CCC(=O)N1CCc2cc(S(=O)(=O)NC3CCCCC3)ccc21	1.3
COc1ccc(N2C(=O)c3ccc(C(=O)Nc4ccccc4C(=O)O)cc3C2=O)cc1	1.1
O=C(CN1CCCCC1)Nc1c2c(nc3ccccc13)CCCC2	0.9
O=C(NCCC1=CCCCC1)c1ccc2nc(N3CCOCC3)sc2c1	1
CC(C)n1cnc2cc(NCc3cccc4ccccc34)ccc21	0.25*
O=C(CSc1n[nH]c(-c2ccncc2)n1)c1ccc(Br)cc1	0.23*
O=C(c1ccc2c(c1)N(Cc1ccc(F)cc1)CCS2)N1CCN(c2ccccc2)CC1	0.76
CCN(Cc1ccccc1)S(=O)(=O)c1ccc(C(=O)Nc2nnc(-c3cccs3)o2)cc1	0.96
COc1ccc(CCNC(=O)C2(c3ccccc3)CCOCC2)cc1OC	1.1
CCN1CCn2c3c(c4cc(Cl)ccc42)CCCC31 (stereo unspecified)	0.98
Cc1ccc(C)c(N2CCN(C(=O)CC3Sc4ccccc4NC3=O)CC2)c1 (stereo unspecified)	0.5*
CC1CC(C)CN(S(=O)(=O)c2ccc(C(=O)Nc3nnc(C4CC4)o3)cc2)C1 (stereo unspecified)	0.065*
CCOC(=O)c1cnc2c(C)cccc2c1Nc1ccc(C)c(C)c1	1.5
Cc1nccc2[nH]c(=O)c(C(=O)NC(C)C)cc12	1
COc1ccc2[nH]c(C)c(CCNS(=O)(=O)c3ccc(C(C)C)cc3)c2c1	0.87
C=CCNC(=O)Cc1c(C)n(C(=O)c2ccc(Cl)cc2)c2ccc(OC)cc12	1
O=C(CSc1nnc(-c2cccnc2)o1)Nc1ccc(Cl)c(Cl)c1	0.47*
Cc1nc2cc(NCc3ccc(C(C)C)cc3)ccc2n1C	0.7
Cc1ccc(CCNC(=O)C2CCN(S(C)(=O)=O)CC2)cc1	1
Cc1cccc(-c2noc(-c3cc(-c4ccccc4)nc4ccccc34)n2)c1	1.3
COc1ccccc1-n1cnc2cc(NCc3ccc(C(C)C)cc3)ccc21	0.2*
COc1cccc(-c2nc(CSCC(=O)NCc3ccc(Cl)cc3)c(C)o2)c1	1.1
COc1ccc(OC)c(Nc2nc(-c3ccccn3)cs2)c1	0.38*
Cc1cccc2nc(-c3cccnc3)c(Nc3ccc(C(C)C)cc3)n12	0.87
O=C(Nc1ccc(F)cc1)C(Cc1ccccc1)NS(=O)(=O)c1cccc2cccnc12 (stereo unspecified)	1.1
Cc1ccc(NC(=O)C(=O)NCCCn2ccnc2)cc1Cl	0.91
